Laboratory results as given in PubChem BioAssay (NCI).
Compounds without any hit were thinned out: in the full panel of roughly 83,000, 20% have a hit.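 In brief: 96-well plates, 48 h treatment, single concentration, percent growth endpoint.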 The source made the active and inactive calls. The calls were made as follows: active = growth percent below 10; inactive = the rest.

Key:
Assay in all cases: NCI-60 one-dose screen, 48 h (100 = growth as untreated, 0 = no growth, -100 = all killed)
Settings in all cases: 10 µM unless noted
[1] = test system: NCI-H23 lung
[2] = test system: NCI-H226 lung
[3] = test system: NCI-H322M lung
[4] = test system: HOP-62 NSCLC
[5] = test system: NCI-H460 lung
[6] = test system: HOP-92 NSCLC
[7] = test system: NCI-H522 lung
[8] = test system: 786-0 renal
[9] = test system: COLO 205 colon
[10] = test system: A549/ATCC NSCLC

Measured: growth

CCCCCCCCCCCCCCCCCCOc1ccc(CC(=O)OCC[N+]2(C)CCCC2)cc1
inactive: [1] 93.2% | [2] 92.6% | [3] 102% | [4] 101% | [5] 99.7% | [6] 110% | [7] 96.8% | [8] 96.2% | [9] 107%

COc1cc(/C=N/Nc2ncc(-c3cc4cc5c(cc4o3)OCO5)s2)cc(OC)c1OC
inactive: [1] 53% | [2] 76.9% | [3] 103% | [4] 81% | [5] 56.7% | [6] 85.3% | [7] 40% | [8] 84.5% | [9] 46.4%

COc1ccc2nc(NNC(=O)c3cnccn3)c3cccn3c2c1
active: [1] -24.3% | [3] 8.34% | [4] 7.91% | [5] -2.09% | [7] -2.64% | [8] -12% | [9] -27%
inactive: [2] 14.9% | [6] 29.3%

COc1ccc(C(=NN=C(N)N)c2ccc(OC)cc2)cc1
inactive: [1] 41.3% | [2] 50.3% | [3] 49% | [4] 36.6% | [5] 29.8% | [7] 34% | [8] 45.4%
active: [6] 3.59% | [9] -7.03%

Cc1ccc2nc(NC(=O)CSc3nc(-c4ccccc4)c(C#N)c(=O)n3Cc3ccccc3)sc2c1
inactive: [1] 85.9% | [2] 85.2% | [3] 96.4% | [4] 77.8% | [5] 98.3% | [6] 54.9% | [7] 30.5% | [8] 99.3% | [9] 104%

COc1ccc(-c2csc(C3=C(O)CN(CCCN4CCCC4=O)C3=N)n2)cc1OC
inactive: [1] 94.5% | [2] 97.2% | [3] 109% | [4] 90.2% | [5] 113% | [6] 62.8% | [7] 119% | [8] 99.3% | [9] 106%

Cc1ccc(N2CCN(C(=S)c3cccs3)CC2)cc1
inactive: [1] 104% | [2] 94.9% | [3] 107% | [4] 105% | [5] 109% | [6] 74.8% | [7] 82.6% | [8] 90.3% | [9] 112%

Cc1cc(/C=C\c2ccc3ccccc3[n+]2C)c(O)c2ncccc12
active: [1] -4.98% | [2] -35.5% | [3] 8.71% | [5] 4.5% | [8] 9.72% | [9] 9.56%
inactive: [4] 20.3% | [6] 19.4% | [7] 32.1%

O=C(O)C1CCC(=O)N1C(=O)OCc1ccccc1 (stereo unspecified)
inactive: [1] 93.7% | [2] 94.1% | [3] 94% | [4] 94.2% | [5] 106% | [6] 98.7% | [7] 92.8% | [8] 93% | [9] 124%

COc1ccc2c(c1)CCCN2c1c2ccccc2nc2ccccc12
active: [5] 6.18% | [7] -0.944% | [9] -16.8%
inactive: [1] 15.8% | [2] 12.6% | [3] 45.9% | [4] 33.2% | [6] 12.4% | [8] 28.9%

Cc1ccc(S(=O)(=O)Oc2cc(OS(=O)(=O)c3ccc(C)cc3)cc(OS(=O)(=O)c3ccc(C)cc3)c2)cc1
inactive: [1] 98.9% | [2] 101% | [3] 140% | [4] 101% | [5] 100% | [6] 72.1% | [7] 80.8% | [8] 101% | [9] 114%

N=C1C(c2nc(-c3ccc(Br)cc3)cs2)=C(O)CN1CC1CCCO1 (stereo unspecified)
inactive: [1] 88.8% | [2] 103% | [3] 103% | [4] 18.5% | [5] 60.2% | [6] 69.6% | [7] 99.6% | [8] 61.7% | [9] 90.8%

O=C(Cc1ccc(F)c(F)c1)Nc1cc(C2(C(F)(F)F)CC2)nn1Cc1ccccc1
inactive: [3] 13.4% | [8] 12.1%
active: [1] -9.81% | [2] 8.26% | [4] -0.0766% | [5] 0.876% | [6] -17.7% | [7] -24.6% | [9] -86.7%

C[C@@H]1N=C(c2ccc3ccccc3n2)Nc2nc3ccccn3c2C1=O
inactive: [1] 86.3% | [2] 94.4% | [3] 97.3% | [4] 75.1% | [5] 97.2% | [6] 97.2% | [7] 102% | [8] 98.3% | [9] 113%

COC1=C(OC)C(=O)C(OC)=C(OC)C1=O
inactive: [1] 98.6% | [2] 93.6% | [3] 95.7% | [4] 112% | [5] 108% | [6] 103% | [7] 108% | [8] 99.3% | [9] 113%

C[C@H]1[C@H]2[C@H]3CC[C@@H]4[C@@]5(C)C/C(=C/c6cccnc6)C(=O)C(C)(C)[C@@H]5CC[C@@]4(C)[C@]3(C)CC[C@]23CO[C@]1(C)[C@@H](C(=O)/C=C\c1cccnc1)C3
active: [1] -48.7% | [4] -13.6% | [5] -45.3% | [6] -20% | [7] -34.4% | [10] -24.6% | [8] -39% | [9] -56.8%
inactive: [3] 46.4%

COc1ccc2c(c1)C(=O)/C(=C/c1ccc(OCC(=O)Nc3nccs3)cc1)O2
inactive: [2] 94.1% | [3] 127% | [4] 106% | [5] 90.2% | [9] 54.9%
active: [1] 2.06% | [6] -78.8% | [7] -61% | [8] -12.6%

COc1c(CCC[P+](c2ccccc2)(c2ccccc2)c2ccccc2)cc2c(c1OC)OCO2
active: [1] 2.87% | [5] 5.26% | [6] -4.16% | [7] -11.8% | [9] -55.6%
inactive: [2] 27% | [3] 45.4% | [4] 15.1% | [8] 21.8%

CC(=O)[C@@H]1CC[C@]2(COS(=O)(=O)c3ccc(C)cc3)CC[C@]3(C)[C@H](CC[C@@H]4[C@@]5(C)CCCNC(C)(C)[C@@H]5CC[C@]43C)[C@@H]12
inactive: [1] 78.6% | [2] 86% | [3] 93.7% | [4] 87.1% | [5] 41.8% | [6] 57.6% | [7] 89.8% | [8] 89.5%
active: [9] -62.4%

COc1ccc(-c2nc(SCCC(C)C)nc(N/N=C\c3cccc(Cl)c3)c2C#N)cc1
inactive: [1] 82.6% | [2] 90% | [3] 55.8% | [4] 49.7% | [5] 15.2% | [6] 62.5% | [7] 71.3% | [8] 43.2% | [9] 81.9%

COc1ccc2c(c1)O/C(=C\c1cccc(OCC(=O)Nc3nc(C)c(C)s3)c1)C2=O
active: [6] -75.4% | [7] -73.8%
inactive: [1] 19.4% | [2] 92.2% | [3] 103% | [4] 101% | [5] 88.8% | [8] 17.7% | [9] 91.6%

CC(C)(C)n1cc(-c2ccnc(NCCCNS(=O)(=O)c3ccccc3)c2)c(-c2ccccc2)n1
inactive: [1] 76.9% | [2] 82.5% | [3] 88.9% | [4] 90.7% | [5] 78.9% | [6] 24.5% | [7] 74.6% | [8] 56.4% | [9] 57.4%

S=C(Cc1ccc2c(c1)CCCC2)N1CCOCC1
inactive: [1] 98.4% | [2] 110% | [3] 94.8% | [4] 89.8% | [5] 107% | [6] 121% | [7] 81.3% | [8] 101% | [9] 106%

CN(C)CCCn1c(=O)c2ccccc2c2ccccc21
inactive: [1] 76.8% | [2] 87.6% | [3] 98.5% | [4] 80.1% | [5] 66.5% | [6] 45.5% | [7] 53.1% | [8] 68.4% | [9] 55%

COc1cc(/C=N/NC(=O)Cn2c(C(C)C)nc3ccccc32)ccc1O
inactive: [1] 94.9% | [3] 93.5% | [4] 92.9% | [5] 97.7% | [6] 82.3% | [7] 92.4% | [10] 105% | [8] 104% | [9] 109%

COc1ccccc1N1C(=O)/C(=C/C2=Cc3ccccc3OC2)SC1=S
inactive: [1] 97.6% | [2] 103% | [3] 92.6% | [4] 91.7% | [5] 102% | [6] 97.7% | [7] 90% | [8] 101% | [9] 109%

O=c1c2c3c(sc2n2c(-c4cn(-c5ccccc5)nc4-c4ccc(Cl)cc4)nnc2n1Cc1ccccc1)CCCC3
inactive: [1] 94.3% | [2] 107% | [3] 102% | [4] 94.6% | [5] 106% | [6] 81.8% | [7] 77.5% | [8] 99.6% | [9] 111%

COc1ccc2oc3c(C)c4c(c(C)c3c2c1)C(=O)N(Cc1ccccc1)C4=O
inactive: [1] 93.3% | [2] 90.1% | [3] 92.4% | [4] 88.9% | [5] 69.4% | [6] 85.5% | [7] 87.5% | [8] 114% | [9] 84.7%

COc1cc(N2C(=O)c3nccnc3C2=O)cc(OC)c1OC
inactive: [1] 99.6% | [2] 114% | [3] 99.7% | [4] 95.9% | [5] 111% | [6] 89.9% | [7] 95.2% | [8] 97.1% | [9] 111%
